From PubChem BioAssay AID504332 (National Center for Advancing Translational Sciences (NCATS), 2011)
About 31,000 (8.9%) of roughly 350,000 compounds were called active. Another 15% or so got no clear call; they are omitted. The call rests on the fitted dose curve; in most records, active means well fitted inhibition curve with a large enough effect; inconclusive means small, poorly fitted or top-dose-only effect; inactive means no such curve, though single readings can be large or run the other way. What follows is part of a selection rich in actives, with near analogues and random picks from the rest.

Target: Histone-lysine N-methyltransferase EHMT2 (Homo sapiens) (UniProt Q96KQ7)
Sequence (Q96KQ7 913-1193 limits assumed): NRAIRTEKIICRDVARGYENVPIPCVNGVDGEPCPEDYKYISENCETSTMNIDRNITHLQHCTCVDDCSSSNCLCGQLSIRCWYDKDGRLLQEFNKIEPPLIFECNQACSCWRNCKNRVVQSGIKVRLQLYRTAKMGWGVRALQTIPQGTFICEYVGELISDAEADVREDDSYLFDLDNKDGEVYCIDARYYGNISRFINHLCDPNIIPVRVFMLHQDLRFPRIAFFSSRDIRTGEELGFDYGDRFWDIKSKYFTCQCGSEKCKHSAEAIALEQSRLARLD
Test: qHTS Assay for Inhibitors of Histone Lysine Methyltransferase G9a; further: nearly all actives have a fitted effect of over 75% in size
Details: G9a H3K9 monomethylation, AlphaScreen, 2 h; series mostly up to 59 µM; activity, negative = inhibition: at the top concentration
Summary of the method: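 Methyltransferase reactions run at room temperature for 2 h (20 nM enzyme, 500 nM biotin-H3K9 peptide, 20 uM SAM) after a 15 min compound preincubation; product detected by AlphaScreen beads and anti-H3K9me1 antibody.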
On the % scale 0 is the no-effect control and ±100 the full control effect; potency means the concentration at half of the fitted maximal effect.

| SMILES | activity, negative = inhibition | Potency |
| --- | --- | --- |
| Cc1csc(NC(=O)C2=COCCO2)n1 | 2.32% [at 102 µM] (inactive) | – |
| CCn1c(SCC(=O)NNC(=O)c2ccc(OC)cc2)nnc1C(C)C | 8.24% (inactive) | – |
| COc1ccc(NC(=O)c2sc(N)nc2-c2ccccc2)cc1 | -2.46% [at 102 µM] (inactive) | – |
| COC(=O)c1cc(Oc2ccc(S(=O)(=O)N3CCOCC3)cc2[N+](=O)[O-])cc(C(=O)OC)c1 | 19.1% [at 12.7 µM] (inactive) | – |
| CCc1cccc(NC(=O)COC(=O)C2CCN(c3ccc(C(F)(F)F)cn3)CC2)c1 | 10.8% [at 0.501 µM] (inactive) | – |
| CCCCOc1ccc(CNC(=O)c2ccc3c(c2)N(C)C(=O)C2CCCCN32)cc1 (stereo not given) | 0.427% (inactive) | – |
| COc1ccccc1/C=C/C(=O)OCC(=O)NC1CCCCCC1 | 25.2% [at 2.33 µM] (inactive) | – |
| COc1cccc(NC(=O)CN2CCN(c3nc(-c4cccc(OC)c4)cs3)CC2)c1 | – | 10 µM (active) |
| CCCCC12CN3CC(C)(CN(C1)C3c1ccc(O)c(OC)c1)C2=O (stereo not given) | -6.49% (inactive) | – |
| CCC(=O)N1CCc2cc(CNS(=O)(=O)c3ccc(Br)s3)ccc21 | 1.92% (inactive) | – |
| Cc1ccc(OCCNC(=O)CN2C(=O)NC3(CCCC3)C2=O)cc1 | 19.1% [at 2.33 µM] (inactive) | – |
| Cc1cccc(-n2ccnc2SCC(=O)Nc2cc(C(F)(F)F)ccc2Cl)c1 | – | 14.1 µM (active) |
| CCOC(=O)c1c(C)[nH]c(CCC(=O)Nc2ccc(OC)c(OC)c2)c1C | 12% (inactive) | – |
| CCOc1ccc(CCNC(=O)COC(=O)c2c(OC)cccc2OC)cc1OCC | -6.24% [at 2.33 µM] (inactive) | – |
| CCn1cc(C(=O)N2CCN(c3cc(C)ccc3C)CC2)c(=O)c2cc(S(=O)(=O)N(C)C3CCCCC3)ccc21 | -33.5% (inactive) | – |
| CCOC(=O)c1ccc(N2C(=O)CC(N3CC(C)OC(C)C3)C2=O)cc1 (stereo not given) | -40.5% (inactive) | – |
| CCCCCCCNC(=O)C1(CC2CC(c3cccc(Br)c3)=NO2)CCN(C(=O)c2cc(OCC)c(OCC)c(OCC)c2)CC1 (stereo not given) | -31.9% [at 2.33 µM] (inactive) | – |
| Cc1c(C(=O)NCc2ccccc2Br)oc2ccc3c(c12)C(=O)CC(C)(C)O3 | -3.36% (inactive) | – |
| CCc1ccccc1NC(=O)c1ccc2nc(CCc3ccccc3)oc2c1 | -8.22% (inactive) | – |
| O=C(NCc1ccccc1)[C@H]1C[C@@H]1[C@H](NP(=O)(c1ccccc1)c1ccccc1)c1ccccc1 | – | 28.2 µM (active) |
| CCOC(=O)c1c(NC(=O)/C(C#N)=C/c2ccccc2)sc2c1CCC2 | -0.979% (inactive) | – |
| Cc1ccccc1-c1nc(C#N)c(NCc2ccco2)o1 | – | 39.8 µM (active) |
| Cc1cc(Cl)c2oc(C(=O)N(C)C(C)c3ccccn3)c(C)c2c1 (stereo not given) | 19.3% [at 102 µM] (inactive) | – |
| COc1ccc(S(=O)(=O)/N=C2\C=C(NS(=O)(=O)c3ccccc3)C(=O)c3ccccc32)cc1 | – | 8.91 µM (active) |
| O=C(CSc1nc2c(c(=O)[nH]1)CN(Cc1ccc3c(c1)OCO3)CC2)Nc1cc(F)ccc1F | -25.9% (inactive) | – |

| SMILES | activity, negative = inhibition | Potency |
| --- | --- | --- |
| CN(CC(=O)NCc1ccc2c(c1)OCO2)CC(=O)Nc1ccc(F)c(F)c1F | 2.14% [at 12.7 µM] (inactive) | – |
| CCN1C(=O)[C@@H]2[C@@H](c3ccc(-c4cccc(Cl)c4)cc3)N3CCC[C@@]3(C(=O)OC)[C@@H]2C1=O | 4.52% [at 2.33 µM] (inactive) | – |
| COc1ccc(-c2nc3ccccc3o2)cc1NC(=O)c1cc([N+](=O)[O-])ccc1N1CCOCC1 | 3.44% (inactive) | – |
| O=C(CCN1CCN(C/C=C/c2ccccc2)CC1)Nc1cccc(F)c1 | -7.7% [at 102 µM] (inactive) | – |
| Cc1ccc(OCc2n[nH]c(=S)n2-c2ccccc2)cc1 | – | 1.58 µM (active) |
| Cc1nc2ccccc2c(=O)n1-c1ccc(NS(=O)(=O)c2ccc(F)cc2F)cc1 | 0.725% [at 102 µM] (inactive) | – |
| COc1cc(C(=O)Nn2c(O)c(C3=c4ccccc4=NC3=O)sc2=S)ccc1O | – | 44.7 µM (active) |
| CCOC(=O)N1CCN(C(=O)c2ccc(S(=O)(=O)c3ccc(C)cc3)c(NC(C)=O)c2)CC1 | 29.4% [at 0.501 µM] (inactive) | – |
| COc1ccc(Nc2ncc(C(=O)Nc3cc(C)ccc3OC)c3ccccc23)cc1 | -0.322% (inactive) | – |
| CC(=O)NC(c1cccs1)c1cc(Br)c2cccnc2c1O (stereo not given) | 7.81% [at 12.7 µM] (inactive) | – |
| CC(Sc1nnc(-c2ccccc2F)n1C1CC1)C(N)=O (stereo not given) | -3.42% (inactive) | – |
| O=C(NCc1cccs1)c1ccc2c(c1)ncn2C1CCCC1 | – | 50.1 µM (active) |
| CCC1CCCCN1S(=O)(=O)c1ccc(NC(=O)c2cc(=O)c3ccccc3o2)cc1 (stereo not given) | 5.64% (inactive) | – |
| COC(=O)[C@@]12CCCN1[C@H](c1ccc(-c3ccc(F)cc3)c(OC)c1)[C@H]1C(=O)N(C)C(=O)[C@H]12 | 17.2% [at 2.33 µM] (inactive) | – |
| CCn1c(SCC(=O)Nc2sc(C)c(C)c2C#N)nnc1C1CC1 | 9.74% (inactive) | – |
| O=C(NCCC1CCCCN1S(=O)(=O)c1ccc(Cl)cc1)C(=O)NCc1ccco1 (stereo not given) | -5.87% [at 0.501 µM] (inactive) | – |
| CCCCN(C(=O)C(CCSC)N1C(=O)c2ccccc2C1=O)c1c(N)n(CCC)c(=O)[nH]c1=O (stereo not given) | 17.2% [at 12.7 µM] (inactive) | – |
| CCOC(=O)C1CCN(c2csc3ccc(C)cc3c2=O)CC1 | 6.56% (inactive) | – |
| COc1ccc([N+](=O)[O-])cc1-c1nc2ccccc2nc1-c1ccccc1 | 7.8% [at 0.501 µM] (inactive) | – |
| O=C(N/N=C/c1cc(Cl)cc([N+](=O)[O-])c1O)C(O)(c1ccccc1)c1ccccc1 | – | 28.2 µM (active) |
| COc1ccc(N2C(=O)CC(Sc3n[nH]c(-c4ccc(C)cc4)n3)C2=O)cc1 (stereo not given) | – | 1.58 µM (active) |
| CCOc1ccc2[nH]c(=O)c(C(c3nnnn3CCOC)N3CCOCC3)cc2c1 (stereo not given) | 8.47% [at 2.33 µM] (inactive) | – |
| CCN(CCCNC(=O)Cn1ncc2c([nH]c3ccccc32)c1=O)c1cccc(C)c1 | -28% (inactive) | – |
| Cc1nc2ccc(C(=O)N/N=C/c3ccc(O)cc3)cc2[nH]1 | – | 79.4 µM (active) |
| CCC(=O)Nc1ccc(S(=O)(=O)Nc2c(NC)c3ccccc3oc2=O)cc1 | 2.23% (inactive) | – |

| SMILES | activity, negative = inhibition | Potency |
| --- | --- | --- |
| C=C(C)CNC(=S)N/N=C/c1ccccc1OCC(=O)O | – | 11.2 µM (active) |
| CCOC(=O)c1sc(NC(=O)c2ccncc2)nc1C | 16.5% (inactive) | – |
| Cc1ccc(CCNC(=O)C2CCN(c3nnc(-n4cccc4CNc4ccc(C)cc4)s3)CC2)cc1 | -6.97% (inactive) | – |
| COc1cccc(NC(=O)CC2C(=O)NCCN2C(=S)Nc2ccc(F)cc2)c1 (stereo not given) | -29.9% [at 102 µM] (inactive) | – |
| COc1ccc(OCC(=O)N2CCN(C(=O)COc3ccccc3)CC2)cc1 | 21% (inactive) | – |
| O=c1c2cc(Br)ccc2nc(-c2cccc(Cl)c2)n1O | -6.02% [at 102 µM] (inactive) | – |
| COc1cccc(CNC(=O)C(=O)NCCC2CCCCN2S(=O)(=O)c2ccc(C)cc2)c1 (stereo not given) | 0.971% [at 0.501 µM] (inactive) | – |
| CS(=O)(=O)c1sc(C(=O)NC(=S)Nc2ccc(OC(F)(F)F)cc2)c2c1C=CCC2 | – | 50.1 µM (active) |
| CCC(=O)N1N=C(c2ccc(OC)cc2)CC1c1cn(-c2ccccc2)nc1-c1cccs1 (stereo not given) | 8.55% (inactive) | – |
| O=C(c1ccc(F)cc1)N1CCC(C(=O)N2CCN(S(=O)(=O)c3ccccc3Br)CC2)CC1 | 4.58% [at 102 µM] (inactive) | – |
| COc1ccc(-c2nc(SCC(=O)N3CCCCC3C)n[nH]2)cc1 (stereo not given) | 2.49% (inactive) | – |
| COC1=C(N2CCOCC2)C(=O)c2ccccc2C1=O | – | 3.55 µM (active) |
| COC(=O)c1ccccc1NC(=O)CSc1ccccn1 | 2.13% (inactive) | – |
| CC(C)Nc1ccc(-n2nc3ccccc3[n+]2[O-])cc1 | 12.3% [at 102 µM] (inactive) | – |
| CCCCN(C(=O)CSCC(=O)Nc1ccc(OC)cc1)c1c(N)n(CCC)c(=O)[nH]c1=O | 19.8% [at 2.33 µM] (inactive) | – |
| CC(=O)N1c2ccccc2N(Cc2ccc([N+](=O)[O-])cc2)C(=O)C1(C)C | 6.61% (inactive) | – |
| COc1ccc2c(C)c(CCC(=O)NCc3ccc(OC)c(OC)c3)c(=O)oc2c1 | 18.4% (inactive) | – |
| Cc1cccc(C(=O)Nc2ccc(S(=O)(=O)N3CCCCC3c3cccnc3)cc2)c1 (stereo not given) | 2.32% (inactive) | – |
| COC(=O)c1cccc(-n2[nH]nnc2=S)c1 | – | 8.91 µM (active) |
| Cc1ccc(C)c(CN2C(=O)c3ccccc3S(=O)c3ccc(C(=O)N4CCOCC4)cc32)c1 (stereo not given) | -38.9% (inactive) | – |
| O=C1c2ccccc2C(=O)N1CCC(c1ccccc1)c1ccco1 (stereo not given) | 15.6% (inactive) | – |
| O=[N+]([O-])c1cccc(/C=N/Nc2ncc(Br)cn2)c1 | 18% [at 0.501 µM] (inactive) | – |
| O=[N+]([O-])/C(N=Nc1ccccc1)=N\Nc1ccccc1 | – | 31.6 µM (active) |
| Cc1ccc(Cc2nnc(SCC(=O)Nc3ccc(C)cc3C)[nH]c2=O)cc1 | -35.1% [at 102 µM] (inactive) | – |
| CCC(C)C(N=C1NS(=O)(=O)c2ccccc21)C(=O)N1CCC(C)CC1 (stereo not given) | -37.1% [at 102 µM] (inactive) | – |

| SMILES | activity, negative = inhibition | Potency |
| --- | --- | --- |
| Cc1ccc(C(=O)CSc2nc(-c3ccccc3)nc3c2CCCC3)c(C)c1 | 19.5% (inactive) | – |
| O=C(COC(=O)c1c(Cl)cccc1Cl)Nc1cccc(S(=O)(=O)NC2=NCCCCC2)c1 | -0.124% [at 12.7 µM] (inactive) | – |
| CCC(=O)N1CCc2cc(S(=O)(=O)NC(Cc3ccccc3)C(=O)NCc3ccc(C)cc3)ccc21 (stereo not given) | 1.8% (inactive) | – |
| O=C(Nc1cc(S(=O)(=O)N2CCOCC2)ccc1OCC(F)(F)F)c1ccc(N2CCCC2=O)cc1 | -48.4% [at 102 µM] (inactive) | – |
| CCC1CN(S(=O)(=O)c2cc(-c3cc(C)no3)ccc2C)c2cc(C)ccc2O1 (stereo not given) | 6.83% (inactive) | – |
| CCCNC(=O)c1ccc(Cn2c(SCC(N)=O)nc3ccccc3c2=O)cc1 | 2.19% (inactive) | – |
| Cc1nn(-c2ccccc2)c(C)c1C(=O)OCC(=O)NC(=O)NC1CCCCC1 | 14.9% (inactive) | – |
| COc1cc(/C=C2\SC(=O)NC2=O)ccc1OCc1ccc(Cl)nc1 | 21.1% [at 2.33 µM] (inactive) | – |
| CCN(c1ccccc1)S(=O)(=O)c1cccc(C(=O)O)c1 | – | 79.4 µM (active) |
| COc1cc(/C=N/NC(=O)c2cccnc2)ccc1OC(=O)c1cccc(Br)c1 | 40.7% [at 102 µM] (inactive) | – |
| Cc1nc(CN(C)C(=O)CC2C(=O)NCCN2Cc2ccc(F)cc2)cs1 (stereo not given) | – | 44.7 µM (active) |
| CCS(=O)(=O)C1=NSC2=NC(=O)/C(=C\c3ccc(OS(=O)(=O)c4ccccc4)cc3)C(=N)N21 | – | 39.8 µM (active) |
| N#C/C(=C\c1cccc(F)c1)c1nc(-c2cc3c(ccc4ccccc43)oc2=O)cs1 | 6.36% (inactive) | – |
| Cc1noc(NS(=O)(=O)c2ccc(NC(=O)c3oc4ccc(F)cc4c3C)cc2)c1C | -20.8% [at 102 µM] (inactive) | – |
| Cc1cc(=O)[nH]c(=S)[nH]1 | -41.8% [at 2.33 µM] (inactive) | – |
| Cc1ccc2c(c1)N(C(=O)CCC(=O)NCc1ccccc1F)CC(C)O2 (stereo not given) | -28.8% (inactive) | – |
| CCOc1ccc(C2C(=O)N(C3CCCCC3)CC(=O)N2CCC2=CCCCC2)cc1OC (stereo not given) | -15.8% (inactive) | – |
| O=C(c1cc(C(=O)N2CCN(c3ccc(F)cc3)CC2)cc([N+](=O)[O-])c1)N1CCN(c2ccc(F)cc2)CC1 | 1.74% [at 0.501 µM] (inactive) | – |
| CN(C(=O)Cn1nnc(-c2ccc(F)cc2)n1)C1CCS(=O)(=O)C1 (stereo not given) | 14.1% [at 12.7 µM] (inactive) | – |
| Cc1c(Cl)cccc1NC(=S)NCc1ccc2c(c1)OCO2 | 4.92% (inactive) | – |
| Cc1cc(C)cc(-n2c(SCC(=O)NCC3CCCO3)nc3c([nH]c4ccccc43)c2=O)c1 (stereo not given) | 12% (inactive) | – |
| CCOCCCNC(=O)c1c(NC(=O)Cc2coc3c(C)c(C)ccc23)sc2c1CCC2 | -3.27% (inactive) | – |
| COc1cccc(-c2cc(C(=O)Nc3ccc(C)cc3)[nH]n2)c1 | -1.27% (inactive) | – |
| Cc1cccc(NC(=O)c2ccc3nc(C(C)C)oc3c2)c1C | 6.18% (inactive) | – |
| Cc1ccc2nc(COc3cccc(NC(=O)c4ccccc4Cl)c3)cc(=O)n2c1 | 10.2% (inactive) | – |
